In PMC11062922 (Nature Chemical Biology, 2023) one finds potency estimated from few doses data, which are given here for 19 compounds.

Holding throughout (set-up): species or system human, MV4-11 + K-562 + COLO205 + SK-N-BE2 + OVCAR-8
For experiment [1], the system named is PRKD2. As to conditions: read-out: apparent Kd, compound concentrations: 100 nM and 1000 nM (sheet 'Samples'), n = 1.
Experiment [2] concerns AKT1. The settings on record: read-out: apparent Kd, n = 1.
Experiment [3] concerns RIOK2. As to conditions: read-out: apparent Kd; compound concentrations:100 nM and 1000 nM (sheet 'Samples'); n = 1.
Experiment [4] concerns BMPR1B. The settings on record: read-out: apparent Kd, compound concentrations: 100 nM and 1000 nM (sheet 'Samples'), n = 1.
Experiment [5] relates to CDK16. As to conditions: read-out: apparent Kd, compound concentrations: 100 nM and 1000 nM (sheet 'Samples'), n = 1.
Experiment [6] relates to CDKL5. As to conditions: read-out: apparent Kd, compound concentrations: 100 nM and 1000 nM (sheet 'Samples'), n = 1.
For experiment [7], the system named is MAP2K5. As to conditions: read-out: apparent Kd, n = 1.
The test system of experiment [8] is JAK2. As to conditions: read-out: apparent Kd, compound concentrations: 100 nM and 1000 nM (sheet 'Samples'), n = 1.
Experiment [9] concerns EPHA5. The settings on record: read-out: apparent Kd, n = 1.
Experiment [10] concerns EPHB1. As to conditions: read-out: apparent Kd, n = 1.
The test system of experiment [11] is DDR2. The settings on record: read-out: apparent Kd; compound concentrations: 100 nM and 1000 nM (sheet 'Samples'), CATDS: 2.76833558022507E-2; n = 1.
In experiment [12] the test system is PLK4. As to conditions: read-out: apparent Kd, n = 1.
Experiment [13] relates to TNK2. As to conditions: read-out: apparent Kd, n = 1.
For experiment [14], the system named is EPHB6. As to conditions: read-out: apparent Kd, n = 1.
For experiment [15], the system named is CDK17. The settings on record: read-out: apparent Kd, compound concentrations: 100 nM and 1000 nM (sheet 'Samples'), n = 1.
Experiment [16] relates to FLT4. As to conditions: read-out: apparent Kd, compound concentrations: 100 nM and 1000 nM (sheet 'Samples'), n = 1.
For experiment [17], the system named is BTK. As to conditions: read-out: apparent Kd; compound concentrations: 100 nM and 1000 nM (sheet 'Samples'), CATDS: 2.19270493489029E-2; n = 1.
The mark [18] stands for this setting: compound concentrations:100 nM and 1000 nM (sheet 'Samples').

Where two headings read alike, the source gives them in different places.

Regarding `Cc1cccc(Nc2nc(NCCN)ncc2C(N)=O)c1` [GSK1292139B], in experiment [1] (CATDS: 7.4938194739321201E-2), the potency estimated from few doses is 1250 nM.

On to `Cc1cccc(-c2cc(-c3c[nH]nc3-c3ccccn3)ccn2)c1` [GW679395X], for which the potency estimated from few doses in experiment [2] (setting [18]) was 1770 nM; in experiment [3], 1630 nM.

With `COc1cccc(-n2ncc3c(N/N=C/c4ccc(C(=O)NCCN(C)C)cc4)ncnc32)c1.Cl` [GW784307A], the potency estimated from few doses in experiment [4] (CATDS: 3.8430447981996803E-2) is 486 nM; in experiment [5] (CATDS: 2.5546052944154699E-2), 2020 nM; in experiment [6] (CATDS: 0.115641908649272), 49.3 nM; in [7] (compound concentrations: 100 nM and 1000 nM (sheet 'Samples'), CATDS: 2.4851428787040001E-2), 2320 nM.

On to `COc1ccccc1CNC1=NC(=O)/C(=C/c2ccc3ncccc3c2)S1` [RO4503315-000], for which the potency estimated from few doses in experiment [8] (CATDS: 8.0204348967342395E-2) is 755 nM.

Take `O=C1N=C(NCC(CO)c2ccccc2)S/C1=C\c1ccc2ncccc2c1` (centres unmarked) [RO4582641-000]: the potency estimated from few doses in experiment [6] (CATDS: 6.3730815830875698E-2) was 1510 nM.

Take `Cc1ccc(O)cc1Nc1ccnc2cc(-c3ccccn3)ccc12.Cl` [GW440139A]: the potency estimated from few doses in experiment [4] (CATDS: 2.7107507605443299E-2) was 941 nM; in experiment [9] (compound concentrations: 100 nM and 1000 nM (sheet 'Samples'), CATDS: 4.7155213926178503E-2) it was 97.2 nM; in experiment [10] (compound concentrations: 100 nM and 1000 nM (sheet 'Samples'), CATDS: 5.4162955802276501E-2) it was 67.7 nM.

As to `CN1C(=O)c2ccccc2N(C)c2nc(Nc3cnn(C4CCNCC4)c3)ncc21` [XMD-17-51], the potency estimated from few doses in experiment [4] (CATDS: 1.5845545997130402E-2) was 986 nM; in [11] it was 189 nM; in experiment [8] (CATDS: 1.8456350462982201E-2) it was 580 nM; in experiment [12] (compound concentrations: 100 nM and 1000 nM (sheet 'Samples'), CATDS: 4.7474552673817297E-2), 56.7 nM; in [1] (CATDS: 1.4106382440731599E-2), 1620 nM.

As to `CNC1=NC(=O)/C(=C/c2ccc3ncccc3c2)S1` [RO4595949-000], the potency estimated from few doses in [6] (CATDS: 4.9375621350065603E-2) was 2150 nM; in experiment [8] (CATDS: 6.3201453255696996E-2) it was 790 nM; in experiment [1] (CATDS: 5.1323444817528999E-2) it was 1770 nM.

Regarding `COc1cc(/C=N/Nc2ncnc3[nH]ncc23)ccc1O` [GW578748X], the potency estimated from few doses in [3] was 1600 nM.

As for `COc1cc2ncn(-c3cc(OCCCc4ccccc4)c(C(N)=O)s3)c2cc1OC` [GSK205189A], the potency estimated from few doses in experiment [9] (setting [18]) was 720 nM; in [10] (setting [18]) it was 958 nM; in experiment [12] (setting [18]), 1240 nM; in experiment [13] (setting [18]), 48.2 nM.

Take `CN1CCN(Cc2cccc(-c3ccc4c(Nc5ccc(Oc6ccccc6)cc5)ccnc4c3)c2)CC1` [GW578342X]: the potency estimated from few doses in experiment [7] (compound concentrations: 100 nM and 1000 nM (sheet 'Samples'), CATDS: 0.10104411833730501) was 640 nM.

For `CN(C)Cc1ccc(-c2ccc3c(Nc4ccc(Oc5ccccn5)cc4)ccnc3c2)o1` [GW567148X], the potency estimated from few doses in experiment [9] (compound concentrations: 100 nM and 1000 nM (sheet 'Samples'), CATDS: 2.06539246385424E-2) was 902 nM; in experiment [10] (compound concentrations: 100 nM and 1000 nM (sheet 'Samples'), CATDS: 2.01059548951249E-2), 977 nM; in experiment [14] (compound concentrations: 100 nM and 1000 nM (sheet 'Samples'), CATDS: 1.6574994682998501E-2), 1960 nM; in [8] (CATDS: 5.6320908598955097E-2) it was 121 nM; in experiment [7] (compound concentrations: 100 nM and 1000 nM (sheet 'Samples'), CATDS: 0.100463270176777), 51.4 nM; in experiment [12] (compound concentrations: 100 nM and 1000 nM (sheet 'Samples'), CATDS: 1.8058867791982399E-2), 1390 nM. Moreover, the potency estimated from few doses in [13] (compound concentrations: 100 nM and 1000 nM (sheet 'Samples'), CATDS: 2.9353794658715598E-2) was 386 nM.

As for `CC(=O)N1CCN(c2ccc(Nc3nccc(-c4sc(C(C)C)nc4-c4cccc(NS(=O)(=O)c5ccccc5)c4)n3)cn2)CC1` [GSK1645872A], the potency estimated from few doses in experiment [4] (CATDS: 3.2416583266463302E-2) was 615 nM; in experiment [5] (CATDS: 3.8372919727344801E-2), 431 nM; in [15] (CATDS: 3.2303603060191699E-2), 620 nM; in [6] (CATDS: 2.2966868813045101E-2), 1680 nM; in [14] (compound concentrations: 100 nM and 1000 nM (sheet 'Samples'), CATDS: 2.50190585057842E-2), 1230 nM; in experiment [16] (CATDS: 2.4036705391895501E-2), 1410 nM. Moreover, the potency estimated from few doses in [12] (compound concentrations: 100 nM and 1000 nM (sheet 'Samples'), CATDS: 4.4195990908193997E-2) is 331 nM; in experiment [1] (CATDS: 6.4833229163543699E-2), 179 nM.

Turning to `COc1ccc(-c2nc3n(c2-c2ccncc2)CCC3)cc1.COc1ccc(-c2nc3n(c2-c2ccncc2)CCC3)cc1.O=S(=O)(O)O.O=S(=O)(O)O` [SKF-104493-B2], the potency estimated from few doses in [2] (compound concentrations: 100 nM and 1000 nM (sheet 'Samples'), CATDS: 9.7335035775878098E-2) is 2500 nM.

In the case of `CC(=O)N1CCN(c2ccc(Nc3nccc(-c4sc(C(C)C)nc4-c4cccc(NS(=O)(=O)c5cccc(Cl)c5)c4)n3)cn2)CC1` [GSK1660437A], the potency estimated from few doses in [5] (CATDS: 4.5005275972449597E-2) was 1070 nM; in experiment [15] (CATDS: 5.6429200744427303E-2), 643 nM; in [12] (compound concentrations: 100 nM and 1000 nM (sheet 'Samples'), CATDS: 0.17154832295699199), 114 nM; in [1] (CATDS: 5.4931765235902902E-2), 680 nM.

In the case of `Cn1cc(-c2cnc(N)c3c(-c4ccc5c(c4)CCN5C(=O)Cc4ccccc4)csc23)cn1` [GSK2593074A], the potency estimated from few doses in experiment [14] (setting [18]) was 151 nM; in [7] (setting [18]) it was 979 nM.

Turning to `CC(C)c1nc(-c2cccc(NS(=O)(=O)c3c(F)cccc3F)c2F)c(-c2ccnc(Nc3ccc(N4CCOCC4)nc3)n2)s1` [GSK2008607A], the potency estimated from few doses in experiment [17] was 1030 nM; in [5] (CATDS: 3.1735932444665597E-2), 424 nM; in experiment [15] (CATDS: 2.730533885315E-2), 587 nM; in experiment [6] (CATDS: 1.9051705210026099E-2), 1650 nM; in experiment [14] (compound concentrations: 100 nM and 1000 nM (sheet 'Samples'), CATDS: 2.9714339770291101E-2) it was 487 nM; in [16] (CATDS: 2.2429602546286599E-2), 967 nM. Also, the potency estimated from few doses in experiment [12] (compound concentrations: 100 nM and 1000 nM (sheet 'Samples'), CATDS: 0.15679756420664201) is 38.7 nM; in [1] (CATDS: 3.65380455917537E-2), 323 nM; in experiment [13] (compound concentrations: 100 nM and 1000 nM (sheet 'Samples'), CATDS: 3.47729479590888E-2), 355 nM.

Turning to `N#Cc1cnc2cc(-c3cnc(CNCCN4CCOCC4)s3)ccc2c1Nc1ccc(Oc2ccccc2)cc1` [GW664114X], in [7] (compound concentrations: 100 nM and 1000 nM (sheet 'Samples'), CATDS: 9.4704147517168505E-2), the potency estimated from few doses is 230 nM.

On to `Cl.Cn1c(=O)c(Cc2ccc(F)cc2F)cc2cnc(NC3CCOCC3)nc21` [RO3308757-001], for which the potency estimated from few doses in experiment [9] (setting [18]) was 399 nM; in experiment [10] (setting [18]), 541 nM; in [12] (setting [18]), 963 nM; in [13] (setting [18]), 230 nM.
